The campaign covered roughly 69,000 compounds. About 8,600 (12%) showed an effect of 50% or more. The full list was thinned out, with strong results kept by preference.
tested on: Plasmodium berghei; assay: Screen against P. berghei liver stage (PbLuc), transformed with Luciferase, at 10uM; assay type: functional, HepG2; details: tested at 10 uM

Going from `CN1CCCN(C(=O)c2nc3c(o2)CN(S(C)(=O)=O)C3)CC1` to `Cc1ccc(C(=O)N2CCCN(Cc3cccs3)CC2)c(=O)[nH]1`, the INHIBITION falls from 41.2% to 17.68%.

Compared with `Cn1cc(CN2CCC3(CCCN3Cc3cccnc3)CC2)cn1`, `Cn1ccc(CN2CCCC23CCN(Cc2cccc(F)c2)CC3)n1` is higher in INHIBITION: 29% for the first, 56.6% for the second.

First: Cc1ccc(N2CCC3(CCCN3Cc3ccn(C)n3)CC2)nn1
Second: COc1cc(N2CCC3(CCCN3Cc3ccn(C)n3)CC2)ncn1
The INHIBITION of the first is higher: 53.9% for the first, 21.7% for the second.

First: Cn1ccc(CN2CCC3(CCCN3CC3CC3)CC2)n1
Second: Cn1ccc(CN2CCCC23CCN(Cc2nccn2C)CC3)n1
The INHIBITION of the first is lower: 17.7% for the first, 27.6% for the second.

Compared with `Fc1cccc(CN2CCC3(CCCN3c3ncccn3)CC2)c1`, `c1cnc(N2CCCC3(CCN(Cc4cccs4)C3)C2)nc1` (stereo not drawn) is lower in INHIBITION: 42.4% for the first, -20.8% for the second.

Compared with `Cn1ccc(CN2CCCC23CCN(Cc2ccccc2F)CC3)n1`, `Cn1ccc(CN2CCCC23CCNCC3)n1` is lower in INHIBITION: 53% for the first, -12.1% for the second.

First: CCOCCCC(=O)Nc1cccnc1-n1ccnc1C
Second: N#Cc1cccnc1N1CCCN(C(=O)CCc2nccs2)CC1
The INHIBITION of the first is higher: 7.92% for the first, -19.4% for the second.

Going from `COc1ccc(C(C)N(C)Cc2c(C3CC3)[nH]c3ncccc23)cc1` (stereo not drawn) to `COc1ccc(-c2cnc(NC(C)=O)[nH]2)cc1`, the INHIBITION rises from 44.8% to 56%.

First: CN(Cc1ccco1)[C@@H]1CN(C(=O)c2ccnnc2)[C@@H]2CCCO[C@H]12
Second: Cc1cc(C)n(CC2CCCN2C(=O)c2nccc3ccccc23)n1 (stereo not drawn)
The INHIBITION of the first is higher: 41.8% for the first, -144% for the second.

Going from `Cc1ccc(CC(=O)N2Cc3nccn3CC(CN(C)C)C2)cc1` (stereo not drawn) to `CC(=O)Nc1ncc(-c2ccc(C)cc2)[nH]1`, the INHIBITION rises from 10.1% to 45.5%.

Compared with `CCOCCNC(=O)c1ccc(OC)cc1I`, `COc1c(CNCCNC(=O)c2ccccc2F)c(C)nn1C` is lower in INHIBITION: 14.4% for the first, -7.31% for the second.

Compared with `COc1c(CNCc2ccc(Cn3ccnc3)cc2)c(C)nn1C`, `CN1CC(c2cc(O)nc(NCc3ccc(Cl)cc3)n2)CC1=O` (stereo not drawn) is lower in INHIBITION: 16.8% for the first, -17.7% for the second.

Compared with `CC1N(CC2CC2)C(=O)COC12CCN(C(=O)c1cccs1)CC2` (stereo not drawn), `CC1N(CC2CC2)C(=O)COC12CCN(C(=O)c1ccncc1)CC2` (stereo not drawn) is lower in INHIBITION: 74.8% for the first, 48.2% for the second.

Going from `COCCN1CCC2(C1)c1ccccc1S(=O)(=O)N2Cc1ccccc1` (stereo not drawn) to `CCCN1CCC2(C1)c1ccccc1S(=O)(=O)N2Cc1ccccc1` (stereo not drawn), the INHIBITION rises from 15.3% to 68.4%.

Going from `CC1N(CC2CC2)C(=O)COC12CCN(C(=O)c1ccno1)CC2` (stereo not drawn) to `Cc1cc(C(=O)N2CCC3(CC2)CC(c2cccnc2)C(=O)N3C)no1` (stereo not drawn), the INHIBITION falls from 11.3% to -36.5%.

First: CN1CCN(Cc2cccnc2)C(=O)C12CCN(CC1CCOC1)CC2 (stereo not drawn)
Second: O=C(N1CCCO1)[C@@]12CCO[C@@H]1CCN(Cc1cccnc1)C2
The INHIBITION of the first is higher: 29.4% for the first, 17.4% for the second.

Compared with `COCCN1C2(CCN(CC3CC3)C2)c2ccccc2S1(=O)=O` (stereo not drawn), `CCNC(=O)N1CCC2(C1)c1ccccc1S(=O)(=O)N2CCOC` (stereo not drawn) is higher in INHIBITION: -54.9% for the first, -1.15% for the second.

Compared with `CCCN1CCC2(C1)c1ccccc1S(=O)(=O)N2Cc1ccc(F)cc1` (stereo not drawn), `CN1C2(CCN(Cc3ccc(F)cc3)C2)c2ccccc2S1(=O)=O` (stereo not drawn) is lower in INHIBITION: 23.3% for the first, 16.9% for the second.

Going from `O=S1(=O)c2ccccc2C2(CCN(Cc3ccccc3)C2)N1CC1CC1` (stereo not drawn) to `O=S1(=O)c2ccccc2C2(CCN(Cc3cccnc3)C2)N1CC1CC1` (stereo not drawn), the INHIBITION falls from 81.3% to 76.5%.

Going from `CNC(=O)c1cn[nH]c1C1CCCN1c1nc(C)cc(C)n1` (stereo not drawn) to `COc1ccccc1C(=O)N1CCOCC1c1c(C)n[nH]c1C` (stereo not drawn), the INHIBITION falls from 34.1% to -34.8%.

Compared with `CCN1CCOCC2(CCCN(C(=O)c3ccccc3F)C2)C1` (stereo not drawn), `CC(C)N1CCOCC2(CCCN(C(=O)CCc3cccnc3)C2)C1` (stereo not drawn) is higher in INHIBITION: -60.3% for the first, 35.4% for the second.

First: CN(C)[C@@H]1CN(Cc2ccccc2O)C[C@H]1c1cn(C)c2ccccc12
Second: Cc1ccccc1CN1C[C@H]2CC[C@@H](C1)N(CC1CCC1)C2=O
The INHIBITION of the first is higher: 49.5% for the first, 28.3% for the second.

First: Cn1ccnc1CNC(=O)c1cnc(C2CCNCC2)cn1
Second: Cn1ccnc1CN1CCC2(CC1)Cc1ccccc1CNC2=O
The INHIBITION of the first is higher: 33% for the first, 23.6% for the second.

First: COc1ccccc1C1(CNC(=O)NCc2noc(C)n2)CC1
Second: CNC(=O)CCN(C)CC1(c2ccc(Br)cc2)CC1
The INHIBITION of the first is higher: 4.66% for the first, -0.532% for the second.

Going from `Cc1nc(C(=O)N(C)CC(=O)N(C)C)nn1-c1ccccc1C(C)C` to `CC(C)[C@H](NS(C)(=O)=O)C(=O)NCc1cc(-c2ccccc2)nn1C`, the INHIBITION rises from -15.5% to 20.4%.

Compared with `COCCN1C2(CCN(C(=O)c3cccs3)C2)c2ccccc2S1(=O)=O` (stereo not drawn), `O=C(c1cccs1)N1CCC2(C1)c1ccccc1S(=O)(=O)N2CC1CC1` (stereo not drawn) is higher in INHIBITION: 8.03% for the first, 51.2% for the second.

Compared with `COCCNC(=O)Cn1cc(OCc2ccccc2)c(=O)cc1CO`, `NC(=O)NCCC(=O)N1CCC(c2cc(Cc3ccccc3)n[nH]2)CC1` is higher in INHIBITION: -8.66% for the first, -5.22% for the second.

First: COc1ccc(OCCc2nnc(NC(C)=O)s2)cc1
Second: COc1ccc(CN2CCC3(CCCN(c4ncc(F)cn4)C3)C2)cc1 (stereo not drawn)
The INHIBITION of the first is lower: 20.9% for the first, 74.2% for the second.

First: CC(C)CCN1C[C@@H]2C[C@H](C(=O)N3CCCC3)[C@H](C1)O2
Second: C1CCN(CCOC2CCNC2)CC1 (stereo not drawn)
The INHIBITION of the first is higher: 10.6% for the first, 5.42% for the second.

Going from `CN1N=C(C(=O)NCCc2ccc(OC3CCCC3)cc2)CCC1=O` to `Cc1nc2cc(CNC(=O)C3CC(=O)N(C4CCCC4)C3)ccc2n1C` (stereo not drawn), the INHIBITION rises from 45.4% to 53.7%.

First: CC(C)[C@H](NS(C)(=O)=O)C(=O)NCc1cc(-c2ccco2)n[nH]1
Second: CC(C)[C@H](NS(C)(=O)=O)C(=O)NCc1cc(-c2ccco2)nn1C
The INHIBITION of the first is lower: 23.4% for the first, 54.5% for the second.

Compared with `Cc1nc(CN(CCS(C)(=O)=O)C(C)(C)C)no1`, `Cc1nc2cc(CNC(=O)C3CC(=O)N(CCN(C)C)C3)ccc2n1C` (stereo not drawn) is lower in INHIBITION: 12.9% for the first, -4.35% for the second.

Going from `CCOCC(=O)NC1(c2nc(C)cs2)CCCC1` to `CCOCC(=O)N1CCC2(CC1)CC(c1ccccc1)CO2` (stereo not drawn), the INHIBITION rises from 25.2% to 38.5%.

Going from `CCN1CC(C(=O)NCc2ccc3c(c2)nc(C)n3C)CCC1=O` (stereo not drawn) to `Cc1cccc(CN2C(=O)CCC23CCN(C(=O)NC(C)C)CC3)n1`, the INHIBITION falls from 11.9% to -40.5%.

Going from `CCc1cnc(N)nc1NCCC(=O)NC1CCCCC1` to `CCc1nc(N)nc(NCCC(=O)NC2CCCCC2)c1C`, the INHIBITION falls from 68.4% to 41.5%.

Compared with `CCc1cnc(N)nc1NCCN1CCCCC1`, `CC(C(=O)NCCCN1CCOCC1)n1cncn1` (stereo not drawn) is lower in INHIBITION: 5.14% for the first, -22.9% for the second.

Compared with `O=C(NC1CC1)C1(Cc2cc(-c3ccc(F)cc3F)no2)CCOCC1`, `N#CC1(C(=O)N2CCOC(c3ccc(F)cc3)C2)CCCC1` (stereo not drawn) is higher in INHIBITION: 31.6% for the first, 54.2% for the second.

Compared with `Nc1nccc(N2CCC(c3cc(Cc4ccccc4)n[nH]3)CC2)n1`, `Nc1nc(O)cc(N2CCC(c3cc(Cc4ccccc4)n[nH]3)CC2)n1` is lower in INHIBITION: 78.8% for the first, 47% for the second.

Going from `Cc1ccc(N2CCC(c3cc(Cc4ccccc4)n[nH]3)CC2)nn1` to `Nc1cc(N2CCC(c3cc(Cc4ccccc4)n[nH]3)CC2)ccn1`, the INHIBITION rises from 20.9% to 75.4%.

First: Cc1cc(CN2CCC(c3cc(Cc4ccccc4)n[nH]3)CC2)[nH]n1
Second: COc1ccccc1-c1cccc(C2CCCN(C3CCOCC3)C2)n1 (stereo not drawn)
The INHIBITION of the first is lower: 30.9% for the first, 36.95% for the second.

First: Cc1noc([C@H]2C[C@@H]3CCN(CC4CC4)C[C@H]3O2)n1
Second: Cc1nccc(C2CCCN(S(=O)(=O)N3CCOCC3)C2)n1 (stereo not drawn)
The INHIBITION of the first is lower: -5.29% for the first, 24.075% for the second.

First: Cn1cc(I)c(C(=O)NCCCn2cc(Br)cn2)n1
Second: CCn1cc(CN2C[C@@H]3CC[C@H]2CN(C(=O)c2cnccn2)C3)cn1
The INHIBITION of the first is higher: 26.8% for the first, 21.5% for the second.

First: CNCc1cc(F)ccc1Oc1ccc(F)cc1F
Second: O=C(CN1C(=O)CCNC1=O)N1CCOC(c2ccc(F)cc2)C1 (stereo not drawn)
The INHIBITION of the first is higher: -13.7% for the first, -141% for the second.

First: CC1COC2(CCN(C(=O)Cc3ccncc3)CC2)C1 (stereo not drawn)
Second: O=C(Cc1ccncc1)N1CCC2(CC1)CC(c1ccccc1)CO2 (stereo not drawn)
The INHIBITION of the first is lower: 62.9% for the first, 95.5% for the second.

First: O=C(Cc1ccccc1)N1CCC2(CC1)CC(Nc1cnccn1)CO2 (stereo not drawn)
Second: Cn1cc(C2COC3(CCN(C(=O)Cc4ccccc4)CC3)C2)cn1 (stereo not drawn)
The INHIBITION of the first is lower: 31.5% for the first, 48.4% for the second.

Going from `COCCC1COC2(CCN(C(=O)Cc3ccccc3)CC2)C1` (stereo not drawn) to `CCN1CC2(CNCCN(C(=O)Nc3ccccc3)C2)CC1=O` (stereo not drawn), the INHIBITION falls from 28.7% to -80%.

Going from `CCN1CCC(N2CCN(C)C3(CCC(=O)N(CCOC)CC3)C2)CC1` (stereo not drawn) to `COCCN1CCC2(CCCN(c3ncc(F)cn3)C2)C1` (stereo not drawn), the INHIBITION rises from 7.92% to 24.9%.

First: COC(=O)c1cccc(C2CNCCN2C)c1 (stereo not drawn)
Second: N#CC1(C(=O)N2CCOC(c3ccc(F)cc3)C2)CCCCC1 (stereo not drawn)
The INHIBITION of the first is higher: 32.7% for the first, -14.2% for the second.

Going from `NS(=O)(=O)CCN1CCOC(c2ccc(Cl)cc2)C1` (stereo not drawn) to `CCn1cnnc1CNC(=O)N1CCOC(c2ccc(Cl)cc2)C1` (stereo not drawn), the INHIBITION rises from -51.9% to 27.5%.

Going from `N#CC1(C(=O)N2CCOC(c3ccc(Cl)cc3)C2)CCCC1` (stereo not drawn) to `Fc1cnc(N2CCCC3(CCN(Cc4ccoc4)C3)C2)nc1` (stereo not drawn), the INHIBITION falls from 57.1% to 40.4%.

Going from `CCS(=O)(=O)N1CCC2(CCCN(c3ncc(F)cn3)C2)C1` (stereo not drawn) to `CCCS(=O)(=O)N1CCC2(CCCN(c3ncc(F)cn3)C2)C1` (stereo not drawn), the INHIBITION falls from 55.5% to 41%.

Going from `c1csc(CN2CCC3(CCCN(c4nncs4)C3)C2)n1` (stereo not drawn) to `Fc1cnc(N2CCCC3(CCN(Cc4nccs4)C3)C2)nc1` (stereo not drawn), the INHIBITION rises from -79.8% to 55.5%.

First: c1ccc(N2CCCC3(CCN(Cc4nccs4)C3)C2)nc1 (stereo not drawn)
Second: Fc1cnc(N2CCCC3(CCN(Cc4cccs4)C3)C2)nc1 (stereo not drawn)
The INHIBITION of the first is lower: 29.1% for the first, 57.9% for the second.

Compared with `Fc1cnc(N2CCCC3(CCN(Cc4ccco4)C3)C2)nc1` (stereo not drawn), `CS(=O)(=O)N1CCC2(CCCN(c3ncc(F)cn3)C2)C1` (stereo not drawn) is higher in INHIBITION: -3.88% for the first, 28.2% for the second.

From ChEMBL document CHEMBL4513216, “Probing the Open Global Health Chemical Diversity Library for Multistage-Active Starting Points for Next-Generation Antimalarials” (ACS Infect Dis, 2020)
